# Source: ChEMBL document CHEMBL4888484, “Replenishing the malaria drug discovery pipeline: Screening and hit evaluation of the MMV Hit Generation Library 1 (HGL1) against asexual blood stage Plasmodium falciparum ,using a nano luciferase reporter read-out” (2022)
# The whole screen tested about 4,800 compounds, of which about 410 (8.5%) showed an effect of 50% or more. This is one part of a sample in which strong results are shown more often than they occur.
# Test system: Plasmodium falciparum
# Test: Confirmatory screen in NF54 pLDH assay, in single point, at 2uM, 72h
# Type: functional, Erythrocyte
# Conditions: timepoint 72 hour
row,Structure (SMILES),% Inhibition [%]
1,O=c1[nH]c2ccccc2c(NCc2ccccc2)c1N1CCN(c2ccccc2)CC1,1
2,Cc1ccc2c(c1)N(C(=O)c1c[nH]c(C)cc1=O)CCC2,-3
3,CCc1cccc(NC(=O)C2CCN(c3c(C)n(-c4ccccc4)c(=O)n(CC(C)C)c3=O)CC2)c1,5
4,c1ccc2oc(-c3ccnc4nncn34)cc2c1,3
5,COc1ccc(CC2C(O)C(Cc3ccc(OC)cc3)C3CCC2N3C)cc1 (stereo unspecified),6
6,O=C(NC1=NN2C(=NC(c3ccc(Cl)cc3)=C[C@H]2c2ccc(F)cc2)N1)c1ccc(Cl)cc1,13
7,COc1ccc(C2=NN(C(C#N)c3cccc(OC)c3O)C(c3ccccc3)C2)cc1 (stereo unspecified),3
8,COc1ccc(-c2cc(C(F)(F)F)nc(-n3nc(-c4cccc(OC)c4)c(Cl)c3-c3cccc(OC)c3)n2)cc1,92
9,COc1ccc(OC)c(NC(=O)CN2CCc3[nH]c4ccc(F)cc4c(=O)c3C2)c1,83
10,CCn1c(=O)c(N2CCC(C(=O)NCCCc3ccccc3)CC2)nc2cccnc21,-22
11,c1ccc(-c2nc(C[n+]3ccc4c(c3)CCCC4)cs2)cc1,56
12,O=S(=O)(c1ccccc1F)C1CNC1,-18
13,O=C(Nc1cc(-c2onc3c2CCCC3)cc(C(F)(F)F)c1)c1cncc(Br)c1,95
14,Cc1c(NC(=O)c2n[nH]cc2Br)c(=O)n(-c2ccccc2)n1C,7
15,CCc1c([C@H](C)S(=O)(=O)c2ccccc2)[nH]c(=O)n1Cc1cccs1,-7
16,O=C(C1CC1c1ccccc1)N(c1ccc(F)cn1)C1CCOCC1 (stereo unspecified),7
17,COc1ccc(C(=O)N(C(=O)c2ccc(OC)cc2)c2c3c(nc4ccccc24)CCCC3)cc1,61
18,COc1ccc(Cl)cc1S(=O)(=O)c1cnc(N2CCOCC2)nc1N,10
19,O=C(Nc1nc(CCc2c[nH]c3ccccc23)n[nH]1)c1cccnc1,12
20,COc1ccc(CN2CCC(C(=O)NCCCN3CCOCC3)CC2)c(OC)c1,9
21,CC(C)C1(C)CC(=O)N(C(C(=O)O)c2ccccc2)C1=O (stereo unspecified),-6
22,CCn1c(=O)c(N2CCC(C(=O)N3CCN(c4ccccc4F)CC3)CC2)nc2cccnc21,-9
23,Cc1ccc(S(=O)(=O)Cc2nc(-c3ccc(C(=O)Nc4ccc(C)cc4Cl)cc3)oc2C)cc1,14
24,CC(=O)c1cccc(NC(=O)Cn2c(=O)n(CCc3ccccc3)c(=O)c3ccccc32)c1,10

row,Structure (SMILES),% Inhibition [%]
1,O=C(N[C@H]1CCOC1=O)OCc1ccccc1,-4
2,Clc1ccc(COc2ccc(CNC3CCCCC3)cc2Br)cc1,-12
3,Cc1cc(CS(=O)(=O)NCCOc2ccc(Cl)cc2)on1,2
4,O=c1[nH]nc(-c2ccc3c(c2)CCC3)c2ccccc12,-1
5,COc1cc(C(=O)Nc2ccc3sc(NC(=O)c4cc(OC)c(OC)c(OC)c4)nc3n2)cc(OC)c1OC,67
6,CC(C(=O)Nc1ncccn1)N1CCCC1Cn1cccn1 (stereo unspecified),-8
7,CC1CCC(N(C)C(=O)c2cc(S(=O)(=O)N3CCCCC3)ccc2N2CCCC2)CC1 (stereo unspecified),-10
8,Cc1ccc(N2CCN(S(=O)(=O)c3ccccc3)[C@@H](C)C2=O)cc1F,-11
9,CNC[C@H]1CCCN1C(=O)c1ccc(-c2noc(C(F)(F)F)n2)cc1,12
10,COCCOC(=O)c1cc(C(F)(F)F)cc(C(=O)OCCOC)n1,11
11,Cc1noc(C)c1CC(=O)Nc1cccc(-c2nnco2)c1,9
12,Cc1ccc(C(=O)N(Cc2cccc(F)c2)c2ccc(CC(=O)N[C@@H](C)c3ccccc3)cc2)cc1,89
13,Cc1cc(N2CCN(c3ccccn3)CC2)n2cc(-c3ccccc3)nc2n1,14
14,CCn1ncc(NC(=O)c2cc(-c3ccccc3)on2)c1C,-19
15,COCCCn1c(NS(=O)(=O)c2ccc3ccccc3c2)c(S(=O)(=O)c2ccc(C)cc2)c2nc3ccccc3nc21,16
16,COc1ccccc1CNC(=O)c1cnn2c3c(cnc12)CCCC3,-2
17,Cc1nnc(N2CC[C@H](c3nnc[nH]3)C2)s1,4
18,C[C@H](NC(=O)c1cc(-c2ccc(F)cc2)ns1)c1ccccn1,9
19,CCCOc1ccc(CNC(=O)CCn2ccn3nc(-c4ccc(C)c(C)c4)cc3c2=O)cc1,5
20,CCOC(=O)c1c(CN2CCCC2)n(C)c2cc(-c3cccnc3)c(O)c(Cn3ccnc3)c12,68
21,Cc1cc(C)cc(-n2cc(C(=O)NCCCc3ccccc3)nn2)c1,8
22,Cc1c([C@@H](NCc2ncccc2O)C(C)C)oc2ccccc12,94
23,C[C@@H](C(=O)Nc1ncc[nH]1)c1ccc2c(c1)[nH]c1ccc(Cl)cc12,16
24,Cc1nc2sc(C(=O)Nc3ccc4ccccc4c3)c(N)c2c(C)c1C,9

row,Structure (SMILES),% Inhibition [%]
1,Cc1ccc(C(=O)Nc2c(C(N)=O)sc3nc(C(F)F)cc(C4CC4)c23)cc1,-9
2,NC1(c2noc([C@@H]3CCCO3)n2)CCCCCC1,13
3,COc1cccc(C(=O)C[n+]2cc(-c3ccc(Br)cc3)n(C)c2N)c1,4
4,Fc1ccccc1N1CCN(c2c3c(nc4nc(Cc5ccc(Cl)cc5)nn24)CCCC3)CC1,7
5,Cn1ccnc(N[C@@H](COc2ccccc2F)c2ccccc2)c1=O,3
6,Cc1onc(C(=O)NCc2cnn(C)c2C)c1COc1cccc(C(F)(F)F)c1,-4
7,CCc1ccc(/C=C/c2c[nH]c3ccccc23)[n+](CC)c1,88
8,COc1ccc(-[n+]2c(-c3ccc(-c4ccccc4)cc3)cn3c2COCC3)cc1,60
9,CN(Cc1nnc2n1CCC2)C(=O)Cc1cccs1,9
10,O=C(NCCc1cccnc1)OCC(F)(F)F,-19
11,O=C1c2ccccc2[C@@H](Nc2ccc3c(c2)OCCO3)N1c1ccccn1,-8
12,CCC(C)(C)C(=O)N1CCC[C@@H]1CCc1ncc(C)n1C(C)C,14
13,O=C(c1ccc2c(c1)OCO2)N1CCn2c1nc1ccccc12,3
14,Cc1cc(N2CC(OCc3ccccc3)C2)nc(Nc2cccc(O)c2)n1,96
15,CCC(=O)N1CCN(c2cc(Nc3ccc(C)cc3)nc(C)n2)CC1,-1
16,FC(F)(F)C1CN(c2nc(-c3ccccn3)nc3c2CCC3)C1,54
17,CC(=O)N(CCN1CCOCC1)[C@H]1CCN(S(=O)(=O)c2cccc(Cl)c2)C1,9
18,O=S(=O)(NC1CCCCC1)c1ccc(Cl)c(S(=O)(=O)NC2CCCCC2)c1,6
19,NC(=O)c1cc(Cl)c(Cl)c(Cl)c1,-22
20,Cc1ccc(S(=O)(=O)c2c(NS(=O)(=O)c3ccccc3)n(CCc3ccccc3)c3nc4ccccc4nc23)cc1,102
21,Cn1nccc1/C=C1\CC2C3CCc4cc(O)ccc4C3CCC2(C)C1O (stereo unspecified),47
22,CC(C)[C@@H]1CC[C@H](C)C[C@H]1OC(=O)Cn1cc(-c2ccc(Cl)cc2)[n+]2c1CCC2,75
23,CC(C)(c1ccc(F)cc1)C1(NC(=O)CCc2nccs2)CC1,-12
